The record followed here is the supplement of paper PMC9948646.

Unmarked numbers belong to inactive results.

This assay concerns gramicidin D channels in DC22:1PC lipid vesicles (bilayer-modifying potency). Put plainly: initial Tl+ fluorescence quench rate relative to no-drug control (NormRate, gramicidin monomer-dimer shift) (ratio (fold of control)); higher = stronger bilayer-modifying effect (equilibrium shifted toward conducting dimers), active = 1.5 or more. Particulars: 10 µM; lipid concentration 50 µM; temperature: 25 °C. On the procedure:
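Stopped-flow fluorescence quench assay: ANTS-loaded DC22:1PC large unilamellar vesicles doped with gramicidin D (1:2000), 50 µM lipid, equilibrated 10 min with 10 µM drug (0.1% DMSO), mixed with Tl+ quench buffer at 25°C. Initial quench rate (Tl+ influx) was fitted with a modified stretched exponential and normalised to the no-drug control rate (NormRate); duplicates from two independent LUV preparations (triplicates for 7 drugs).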
Consider `CC(C)(C)c1ccc(N[C@@H]2CCCC[C@H]2NC(=O)c2ccco2)cc1`, for which the “initial Tl+ fluorescence quench rate” value is 1.36.

As for `CN(C)c1cc(NC(=O)Nc2ccccc2)c2ccccc2n1`, the “initial Tl+ fluorescence quench rate” value is 1.74 (active).

Regarding `O=C1Nc2ccc(Br)cc2[C@]12NCCc1c2[nH]c2ccccc12`, the “initial Tl+ fluorescence quench rate” value is 3.74 (active).

On to `FC(F)(F)c1ccc(N(c2cccnc2)C2CCN(c3ccc(C(F)(F)F)cn3)CC2)cc1`, for which the “initial Tl+ fluorescence quench rate” value was 1.56 (active).

As for `NS(=O)(=O)c1cncc(-c2ccc3nccc(-c4cn[nH]c4)c3n2)c1`, the “initial Tl+ fluorescence quench rate” value is 1.18.

In the case of `O=C(c1ccc(NCCO)cc1)[C@H]1C[C@H]1c1ccc(Cl)cc1`, the “initial Tl+ fluorescence quench rate” value is 3.55 (active).

Regarding `COC(=O)Nc1nc2cc(C(=O)c3ccccc3)ccc2[nH]1`, the “initial Tl+ fluorescence quench rate” value is 1.04.

Consider `O=C([C@@H](Cc1c[nH]c2ccccc12)NS(=O)(=O)c1ccc(Cl)cc1)N1CCCCC1`, for which the “initial Tl+ fluorescence quench rate” value was 4.26 (active).

With `NCCC[C@](N)(C(=O)O)C(F)F`, the “initial Tl+ fluorescence quench rate” value was 1.07.

For `CCc1nc2ccccc2n1C[C@H](O)COc1cc(C)ccc1Cl`, the “initial Tl+ fluorescence quench rate” value was 2.91 (active).

Consider `CC(C)[C@H](NC(=O)Cc1cccc2ccccc12)C(=O)Nc1cccc(C#N)c1`, for which the “initial Tl+ fluorescence quench rate” value is 1.74 (active).

As to `CCc1nc2ccc(C(=O)NCc3ccc4c(c3)OCO4)cn2c1N(C)Cc1cccs1`, the “initial Tl+ fluorescence quench rate” value is 2.01 (active).

`COc1cccc(-c2cc3c(Nc4cccnc4)nccc3[nH]2)c1`: the “initial Tl+ fluorescence quench rate” value was 1.5.

As for `COc1cccn2c(C(=O)N3CCCCC3)c(C(F)(F)F)nc12`, the “initial Tl+ fluorescence quench rate” value is 1.08.

Take `C[C@H](C(N)=O)N1CCCC[C@H]1c1ccc(OCc2cccc(F)c2)cc1`: the “initial Tl+ fluorescence quench rate” value is 1.21.

Consider `c1ccc(Oc2ccc(-c3cc(N4CCNCC4)[nH]n3)cc2)cc1`, for which the “initial Tl+ fluorescence quench rate” value was 1.44.

`C[C@H]1CCCN(C(=O)[C@H](C)Nc2cc(Cl)ccc2N2CCOCC2)C1`: the “initial Tl+ fluorescence quench rate” value is 1.23.

On to `COc1cc(C2=NCCN2)ccc1-c1cn(-c2cccc(C3=NCCN3)c2)nn1`, for which the “initial Tl+ fluorescence quench rate” value was 1.01.

As for `Cc1cc(Cl)ccc1NC(=O)CCc1ccc(S(=O)(=O)NCC(C)C)cc1`, the “initial Tl+ fluorescence quench rate” value was 1.42.

Take `O=C(NCCc1ccn(-c2ccccc2)n1)C1CCCCC1`: the “initial Tl+ fluorescence quench rate” value was 1.05.

Consider `c1ccc(-c2nc(NC3CCCCC3)cc(C3CC3)n2)nc1`, for which the “initial Tl+ fluorescence quench rate” value is 1.76 (active).

Consider `c1ccc(Oc2ccc(-c3cncc(-c4ccc5[nH]ccc5c4)n3)cc2)cc1`, for which the “initial Tl+ fluorescence quench rate” value was 1.69 (active).

As for `CC1=Nc2ccc(Cl)cc2[C@](O)(c2ccc(C)cc2)N1CCN1CCCCC1`, the “initial Tl+ fluorescence quench rate” value was 1.66 (active).

On to `O=C1N(Cc2cc3ccccc3s2)C[C@H]2CN(Cc3ccccc3)CCN12`, for which the “initial Tl+ fluorescence quench rate” value was 2.35 (active).

`Cc1cc(C(=O)Nc2ccc(-c3ccccc3)cc2)no1`: the “initial Tl+ fluorescence quench rate” value was 1.11.

As to `Nc1ncnc2[nH]nc(Cc3cccc4ccccc34)c12`, the “initial Tl+ fluorescence quench rate” value was 1.15.

In the case of `COc1cccc(-n2nnnc2S(=O)(=O)Cc2ccccc2)c1`, the “initial Tl+ fluorescence quench rate” value was 1.07.

As for `CC(C)(C)n1nc(Cc2cccc3ccccc23)c2c(N)ncnc21`, the “initial Tl+ fluorescence quench rate” value is 2.86 (active).

In the case of `CC(C)(C)OC(=O)N1CCN(c2cc(-c3ccc(Oc4ccccc4)cc3)n[nH]2)CC1`, the “initial Tl+ fluorescence quench rate” value is 3.47 (active).

As for `CC(C)(C(=O)Nc1ccc(F)cc1)n1cc(-c2ccccc2F)cn1`, the “initial Tl+ fluorescence quench rate” value is 1.42.

As to `O=S(=O)(c1ccc(Cl)cc1)N1CCN(C(=S)NCc2ccco2)CC1`, the “initial Tl+ fluorescence quench rate” value is 1.54 (active).

Take `CC(=O)N1CCc2cc3nc(C)cc(C)c3cc21`: the “initial Tl+ fluorescence quench rate” value was 1.09.

On to `Cc1cc2nc(NC(=O)C(C)(C)C)nc(Cl)c2n1Cc1ccc(Cl)cc1`, for which the “initial Tl+ fluorescence quench rate” value is 1.77 (active).

Turning to `COc1ccc(C2(C(=O)Nc3ccc(Br)cc3)CCCC2)cc1`, the “initial Tl+ fluorescence quench rate” value is 1.14.

`CO[C@@H](C(=O)N1Cc2[nH]nc(NC(=O)c3ccc(N4CCN(C)CC4)cc3)c2C1)c1ccccc1`: the “initial Tl+ fluorescence quench rate” value is 1.2.

On to `CC(=O)N1CCN(c2ccc(Oc3ccc(Cl)cc3O)cc2)CC1`, for which the “initial Tl+ fluorescence quench rate” value is 1.51 (active).

For the compound `CCCNC(=O)N1CCC2(CC1)CC(=O)c1cc(C)ccc1O2`, the “initial Tl+ fluorescence quench rate” value is 1.15.

Take `COc1ccc(CN2CCOc3ccc([C@@](C)(O)CN(C)C)cc3C2)cc1C`: the “initial Tl+ fluorescence quench rate” value was 1.2.

For the compound `C[C@]1(O)C[C@@H](c2nc(-c3ccc4ccc(-c5ccccc5)nc4c3)c3c(N)nccn32)C1`, the “initial Tl+ fluorescence quench rate” value is 1.59 (active).

Take `O=C(Nc1nc(-c2ccccn2)cs1)c1cncn1-c1ccccc1`: the “initial Tl+ fluorescence quench rate” value is 1.1.
